Shown are actives, neighbours in structure and some others; about 2.2% of the full set was active somewhere.
p-CIP stab down – compounds decreasing mouse p/CIP protein stability; Q05BA5; F442A p/CIP-EGFP cells, EGFP fluorescence, 16 h; decrease of EGFP signal, % at 10 µM; 290,000 tested, 0.01% active; AID 1984;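 active = EGFP signal decrease of at least 30% at 10 µM or well 3 SD below plate mean, unless failing retest; inactive = the rest, including hits failing retest or dose response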
PHOSPHO1 block – blocks human PHOSPHO1 phosphatase activity; inhibition, % at 13.3 µM; AID 1565; Q8TCT1; recombinant PHOSPHO1, absorbance phosphatase assay; 290,000 tested, 1.1% active; in the data active = inhibition above about 60%
JMJD2C inh – human JMJD2C demethylase inhibition; AID 2099; inhibition, % at 2.35 µM; GST-JMJD2C(1-420) H3K9me3 demethylation, DELFIA europium; 330,000 tested, 0.069% active; Q9H3R0;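 active = more than half of a compound's replicate wells show inhibition beyond 50%, single wells judged on their own value; inconclusive = some, but no more than half, of replicates pass 50% inhibition; inactive = no replicate passes 50% inhibition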;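 note: signal counts dimethyl H3K9 product captured on neutravidin plate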
HDAC3 inhib – inhibitors of human histone deacetylase 3. recombinant HDAC3, fluorogenic peptide/trypsin coupled, fluorescence. 320,000 tested, 0.15% active. inhibition, % at 8.3 µM. O15379; in the data active = inhibition above about 26%, passing the limit was not always enough; inconclusive = no clear call, values can overlap the other calls
Target sequence (O15379 whole entry, looked up): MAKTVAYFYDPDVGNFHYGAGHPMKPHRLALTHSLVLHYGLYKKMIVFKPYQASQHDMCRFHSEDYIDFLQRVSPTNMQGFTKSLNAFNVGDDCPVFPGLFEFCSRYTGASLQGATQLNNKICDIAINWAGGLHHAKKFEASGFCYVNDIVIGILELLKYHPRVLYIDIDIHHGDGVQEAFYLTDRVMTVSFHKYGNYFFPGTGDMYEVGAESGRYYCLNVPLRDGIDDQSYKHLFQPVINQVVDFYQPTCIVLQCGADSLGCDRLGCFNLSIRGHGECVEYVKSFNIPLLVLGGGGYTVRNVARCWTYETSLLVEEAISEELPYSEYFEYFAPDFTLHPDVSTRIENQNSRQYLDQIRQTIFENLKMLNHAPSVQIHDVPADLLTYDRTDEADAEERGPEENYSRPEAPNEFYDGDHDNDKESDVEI
SUMO Mot1 rescue – blocks SUMOylation pathway, rescuing yeast Mot1-301 growth | S. cerevisiae Mot1-301 growth rescue, ATP luminescence, 38.5C; percent above DMSO median, 100 means doubled | growth rescue, % at 18.8 µM | 320,000 tested, 1% active | AID 2716;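 active = every valid replicate shows activation above 250% relative to neutral control wells; inactive = the rest, any valid replicate at or below 250%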
PvdQ inh – P. aeruginosa PvdQ acylase inhibition. AID 488965. purified PvdQ acylase, fluorescence plate reader. 340,000 tested, 0.063% active. inhibition, % at 10 µM; in the data active = inhibition above about 30%, passing the limit was not always enough; inconclusive = no clear call, values can overlap the other calls
Hits are given with their value; 0 = inactive; ? = inconclusive; - = no result shown.

SMILES	p-CIP stab down	PHOSPHO1 block	JMJD2C inh	HDAC3 inhib	SUMO Mot1 rescue	PvdQ inh
N/C(Cn1cncn1)=N\NC(=O)C(=O)Nc1ccc(Cl)cc1Cl	0	60.0	0	?	0	0
COCCn1c(=S)[nH]c2cc(C(=O)N3CCCC(C)C3)ccc2c1=O (stereo not drawn)	0	0	0	0	0	0
CCOc1ccccc1CNCC1CCCO1 (stereo not drawn)	0	0	0	0	0	0
O=C1c2ccccc2NC(c2ccc(O)cc2)N1c1ccccc1 (stereo not drawn)	0	0	0	0	0	0
C[C@H](CO)N1C[C@H](C)[C@@H](CN(C)Cc2ccncc2)Oc2c(NC(=O)CCCCCC(=O)Nc3ccccc3N)cccc2C1=O	-	-	0	57	0	0
O=[N+]([O-])c1ccc(N2CCCCC2)nc1	-	-	0	0	0	39.1
Cc1c(C(=O)Nc2cccnc2)oc2ccc(Br)cc12	0	0	0	0	0	0
COc1ccc(-n2c(COc3ccc(C)cc3)nnc2SCC(N)=O)cc1	0	95	-	0	0	0
Cc1ccccc1C(=O)NNC(=O)C1CCN(C(=O)Nc2ccccc2)CC1	-	-	0	0	341.8	0
O=C(NCCNC(=O)Nc1ccc(Cl)cc1)Nc1ccc(Cl)cc1	-	-	-	-	-	0
COc1cccc(C(=O)SC2=NCCS2)c1	0	0	0	48.7	0	0
Cc1cc(=O)[nH]c(NCc2ccc(Cl)cc2)n1	0	0	0	0	0	0
Cn1c(SCC(=O)NN2C(=O)NC(C)(c3ccccc3)C2=O)nnc1-c1ccncc1 (stereo not drawn)	-	-	0	0	0	0
O=C(Nc1nc(-c2ccccc2)nc2ccccc12)c1ccc(F)cc1	0	0	0	0	0	0
O=C(CN1CCN(S(=O)(=O)c2ccc(Cl)cc2)CC1)NCC1(N2CCOCC2)CCCCC1	-	-	0	0	0	0
CCCc1cnc(NCCNCC(O)COc2ccc(Cl)c(Cl)c2)nc1 (stereo not drawn)	0	0	0	0	0	0
COc1ccccc1CNC(=O)[C@H](C)NC(=O)C1CCN(C(=O)[C@@H](N)CCSC)CC1	0	0	0	0	0	0
CCOC(=O)c1cnc(SCC(=O)c2ccc(C)cc2)nc1N	0	0	0	0	0	0
CCn1cc(C(=O)O)c(=O)c2cc(Br)ccc21	0	0	0	0	0	0
O=C(O)CCN1C(=O)C(=C2CCCCCC2)SC1=S	0	0	0	0	0	0
COc1cc2[nH]c3c(=O)n(N)c(=O)[nH]c3c2cc1OC	0	0	0	0	0	0
O=C(CCNS(=O)(=O)c1ccc(Cl)cc1)N1CCCCCC1	0	0	0	0	0	0
CCOC(=O)C1CCN(C(=O)C2CCN(C(=O)c3ccc([N+](=O)[O-])cc3)CC2)CC1	0	0	0	0	0	0
C[C@H]1CN([C@@H](C)CO)C(=O)c2cc(NC(=O)Cc3ccccc3)ccc2O[C@H]1CN(C)Cc1ccccc1	-	-	0	0	0	0
Cc1ccc2nc(/C(C#N)=C\c3ccc(N4CCOCC4)o3)[nH]c2c1	0	0	0	0	0	0
SMILES	p-CIP stab down	PHOSPHO1 block	JMJD2C inh	HDAC3 inhib	SUMO Mot1 rescue	PvdQ inh
CCOC(=O)c1ccc(N2CCN(C(=O)c3ccccc3)CC2)c(NC(=O)c2ccco2)c1	0	0	0	0	0	0
Cc1cnc(C(=O)Oc2c(C)ccc(C)c2C)cn1	0	140.9	0	0	-	0
Cc1cc(N)n2nc(C)c(-c3ccccc3)c2n1	0	60.1	0	0	0	0
COc1ccc(-c2nnc(CSc3nnc(-c4ccncc4)n3C3CCCCC3)o2)cc1OC	0	0	0	0	0	0
COc1ccc(Br)cc1CN(C)CC(=O)NCc1ccc(F)cc1	0	0	53	0	0	0
COc1ccc(CN2CCC(n3nccc3NC(=O)C3CCCC3)CC2)cc1	0	61.0	0	0	0	0
Cc1ccc(S(=O)(=O)/N=C2/C=C(Sc3ncn[nH]3)C(=O)c3ccccc32)c(C)c1	0	75.9	0	38.0	0	-
Cc1ccc(CN2CCNC(=O)C2CC(=O)NC2CCCCCC2)cc1 (stereo not drawn)	0	0	0	-	0	0
COC(=O)c1cc(CNC(=O)c2ccc(S(=O)(=O)N(C)c3ccccc3)cc2)ccc1OC	-	-	-	-	-	0
COc1ccc(C(=O)Nc2ccc(S(=O)(=O)N(C)c3ccccc3)cc2)cc1	-	-	0	0	0	0
CCS(=O)(=O)c1ccc(C(=O)NC2CC2)c(Cl)c1Cl	0	60.0	0	0	0	0
CCN1C(=S)SC(=O)C1=C1C=C(C)OC(C)=C1	0	0	0	0	0	0
CCOC(=O)CSc1nnc(N)s1	0	90	0	0	0	0
Cc1ccc(S(=O)(=O)/N=C2/C=C(Sc3ncn[nH]3)C(=O)c3ccccc32)cc1	0	73.1	0	0	0	0
COc1ccc2[nH]c(-c3ccccc3)cc2c1	0	0	0	0	0	0
COc1ccc(-c2[nH]ncc2CN(C)CCc2c(C)n[nH]c2C)c(F)c1	0	67	0	0	0	0
COc1ccc(CC(=O)NNC(=S)NC(=O)c2cccnc2)cc1	0	85.0	0	0	0	0
O=C(CN1C(=O)NC2(CCOc3ccccc32)C1=O)NCC(F)(F)F (stereo not drawn)	0	0	0	0	0	0
C=CCN1C(=O)C2(OCCO2)c2cc(C)ccc21	0	0	0	0	0	0
COc1ccc(S(=O)(=O)N2CCCC(C(=O)NCCN3CCOCC3)C2)cc1C (stereo not drawn)	0	0	0	0	318	0
CC(=O)Nc1cc(-c2ccccc2)ccc1O	0	90	0	0	0	0
COc1ccc(Cn2nnnc2C(CC(C)C)N2CCC(C(N)=O)CC2)cc1 (stereo not drawn)	0	66	0	0	0	0
CCC(=O)n1nc(-c2cccnc2)nc1NCc1ccc(F)cc1	0	0	0	28.7	0	0
O=C(NCCO)C(=O)NCC1OCCCN1S(=O)(=O)c1ccc2c(c1)OCCO2 (stereo not drawn)	0	0	0	0	0	0
CCn1c(SCc2nc3ccccc3[nH]2)nnc1-c1ccncc1	0	0	0	0	0	0
SMILES	p-CIP stab down	PHOSPHO1 block	JMJD2C inh	HDAC3 inhib	SUMO Mot1 rescue	PvdQ inh
COc1ccc(-c2nc3cnccn3c2NCc2ccccc2)cc1SC1CCCCC1	-	-	0	29	0	0
C[C@H](CO)N1C[C@H](C)[C@@H](CN(C)Cc2ccncc2)Oc2c(NC(=O)Cc3ccccc3)cccc2C1=O	-	-	0	0	0	0
CCNC(=S)NNC(=O)c1cc(-c2cccc(OCC)c2)nc2ccccc12	0	0	?	0	0	0
CC(=O)Nc1ccc(C2=NNC(=Nc3ccc(S(=O)(=O)N4CCOCC4)cc3)SC2)cc1	0	65.4	0	0	0	0
N#Cc1ccccc1NC(=O)CSc1cn[nH]n1	0	0	0	0	0	0
COc1cccc2c(=O)c3c(cnn3C)n(C)c12	0	0	0	0	0	0
